The record followed here is PubChem BioAssay (Tox21).

Values without a mark were called inactive. Records with an inconclusive call do not appear. Calls of active or inactive are those of the source. Unless noted, the call rests on the fitted dose curve; in most records, active means well fitted curve in the direction sought with a large enough effect in the repeat runs; inconclusive means weak or mixed curves; inactive means no such curve, though single readings can be large; an effect the other way counts as inactive or inconclusive.

The nature of assay [1]: qHTS assay to identify small molecule agonists of the estrogen related receptor signaling pathway with the pleiotropic PPARgamma coactivator (PGC) from Tox21 10K library (AID 1224842). Further: nearly all actives have a fitted effect of over 15% in size. The essentials:
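Luminescence from One-Glo (30 min, room temperature) measured after PGC/ERR cells had 18 h at 37 C with pinned compound (23 nL in DMSO). Cells had been seeded at 2,000 per well and pre-incubated 6 h.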

Assay [2] can be described thus: qHTS assay to identify small molecule agonists of H2AX - cell viability counter screen (AID 1224847; calls by dose curve; further: nearly all actives have a fitted effect of over 30% in size; further: potency means the concentration at half of the fitted maximal effect). The essentials: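 We seed wild-type CHO-K1 cells overnight, treat them for 3 hr at 37C with compounds in 15-concentration series, and quantify remaining viability by CellTiter-Glo luminescence.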
On the technique in general: qHTS replaces the single test concentration by a dilution series.

A short description of assay [3]: qHTS assay to identify small molecule antagonists of the estrogen related receptor (ERR) signaling pathway from Tox21 library (AID 1224848). Further: nearly all actives have a fitted effect of over 50% in size. Further: potency means the concentration at half of the fitted maximal effect. The essentials:
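Luciferase luminescence (ONE-Glo, 30 min room temperature) was the read-out. Cells of the NTP-supplied ERR line, 2,000 per well, were given 6 h at 37 C before compound addition in DMSO and 18 h exposure at 37 C.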

A short description of assay [4]: qHTS RealTime-Glo MT Cell Viability Assay in HEK293 cells - 32 hour (AID 1224868). Further: nearly all actives have a fitted effect of over 50% in size. Further: potency means the concentration at half of the fitted maximal effect. The essentials:
(§1)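 Cells + reagent dispensed (600 cells/well, HEK293) → 5 h at 37 C/5% CO2 → 23 nL compound in DMSO pinned → 40 h at 37 C → luminescence read at 0, 8, 16, 24, 32, 40 h.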

Assay [5] is described as follows: A CellTox Green Cytotoxicity Assay to monitor cytotoxicity in HEK293 cells - 0 hour (AID 1224869). Further: nearly all actives have a fitted effect of over 50% in size. Further: potency means the concentration at half of the fitted maximal effect. The essentials:
(§2)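 Read-out: fluorescence of a cell-impermeant cyanine dye staining DNA of dead cells, proportional to cytotoxicity. HEK293, 600 cells/well with reagent, compound (23 nL DMSO) added after 5 h; reads at 0, 8, 16, 24, 32, 40 h.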

The nature of assay [6]: qHTS RealTime-Glo MT Cell Viability Assay in HepG2 cells - 40 hour (AID 1224870). Further: nearly all actives have a fitted effect of over 50% in size. Further: potency means the concentration at half of the fitted maximal effect. The essentials:
(§3)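 Real-time viability: cells seeded at 600 per well together with NanoLuc and cell-permeant prosubstrate, compounds added after 5 h incubation. Luminescence tracked at 0, 8, 16, 24, 32 and 40 h of exposure.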

The nature of assay [7]: A CellTox Green Cytotoxicity Assay to monitor cytotoxicity in HEK293 cells - 40 hour (AID 1224871). Further: nearly all actives have a fitted effect of over 45% in size. Further: potency means the concentration at half of the fitted maximal effect. The essentials: as §2
A short description of assay [8]: qHTS RealTime-Glo MT Cell Viability Assay in HEK293 cells - 16 hour (AID 1224872). The essentials:
as §1

Assay [9] in a line: qHTS RealTime-Glo MT Cell Viability Assay in HEK293 cells - 40 hour (AID 1224874). The note with it: RealTime-Glo luminescence; max response: active compounds read low. The essentials:
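Luminescence readout at each listed time point; HEK293, 600 cells/well, RealTime-Glo MT reagent added with cells; compounds pinned (23 nL in DMSO) after 5 h at 37 C; continuous culture at 37 C.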

The nature of assay [10]: A CellTox Green Cytotoxicity Assay to monitor cytotoxicity in HEK293 cells - 24 hour (AID 1224875). Further: nearly all actives have a fitted effect of over 45% in size. Further: potency means the concentration at half of the fitted maximal effect. The essentials: as §2
Assay [11] is described as follows: A CellTox Green Cytotoxicity Assay to monitor cytotoxicity in HepG2 cells - 16 hour (AID 1224876). Further: nearly all actives have a fitted effect of over 45% in size. Further: potency means the concentration at half of the fitted maximal effect. The essentials: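 HepG2, 600 cells/well premixed w/ CellTox Green; 5 h settle, 37 C/5% CO2; pintool cpd add (DMSO); 37 C, 40 h; fluorescence read at 0, 8, 16, 24, 32, 40 h.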
The nature of assay [12]: qHTS assay to identify small molecule antagonists of the estrogen related receptor signaling pathway with the pleiotropic PPARgamma coactivator (PGC) from Tox21 10K library - cell viability counter screen (AID 1224840; active means well fitted cell-killing curve with a large enough effect in the repeat runs, not every such curve was filed as active; further: potency means the concentration at half of the fitted maximal effect; nearly all actives have a fitted effect of over 40% in size). The essentials: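 Fluorescence read-out of CellTiter-Fluor viability reagent, added after cells had been exposed to compound in DMSO for 17.5 h at 37 C; 30 min development at 37 C/5% CO2. Cells: PGC/ERR line, 2,000/well.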

A short description of assay [13]: qHTS assay to identify small molecule agonists of the hypoxia (HIF-1) signaling pathway (AID 1224846; active means well fitted activation curve with a large enough effect in the signal ratio in the repeat runs, not every such curve was filed as active; the % refers to the signal ratio). The essentials:
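Beta-lactamase FRET read-out (CCF4-AM substrate) from ME-180 cells carrying an HRE-driven bla reporter, after 17 hrs compound exposure at 37C/5% CO2. Cells were seeded at 2,000 per well in 0.5% dialyzed FBS medium and preincubated 5 hrs.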

Assay [14] can be described thus: qHTS RealTime-Glo MT Cell Viability Assay in HepG2 cells - 24 hour (AID 1224867). Further: nearly all actives have a fitted effect of over 50% in size. Further: potency means the concentration at half of the fitted maximal effect. The essentials: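 Real-time, nonlytic viability: 600 HepG2 cells/well mixed with NanoLuc enzyme plus prosubstrate; 5 h settle, compound (DMSO) added by pintool; luminescence monitored over 40 h at 37 C.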
The nature of assay [15]: qHTS RealTime-Glo MT Cell Viability Assay in HepG2 cells - 8 hour (AID 1224873). Further: nearly all actives have a fitted effect of over 55% in size. Further: potency means the concentration at half of the fitted maximal effect. The essentials: as §3
Assay [16] concerns the target Thyrotropin receptor (Homo sapiens) (UniProt P16473). The assay can be described thus: qHTS assay to identify small molecule agonists of the thyroid stimulating hormone receptor (TSHR) signaling pathway (AID 1224843; calls by dose curve; further: nearly all actives have a fitted effect of over 45% in size; further: potency means the concentration at half of the fitted maximal effect). The essentials: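 Agonist activity read as cAMP rise via d2/cryptate HTRF competition, 1 h room-temperature detection, in HEK293 cells expressing TSHR. Fifteen-point titrations, each run in triplicate, with a 30 min room-temperature incubation beforehand.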

Assay [17] in a line: qHTS assay to identify small molecule agonists of the hypoxia (HIF-1) signaling pathway - cell viability counter screen (AID 1224844; calls by dose curve; further: nearly all actives have a fitted effect of over 50% in size; further: potency means the concentration at half of the fitted maximal effect). The essentials: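 CellTiter-Glo luminescence read-out, 30 min RT, taken in the same wells as the beta-lactamase HRE reporter assay; HRE-bla ME-180 cells, 0.5% dialyzed FBS, 17 hr compound treatment at 37C, 5% CO2.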
Assay [18] can be described thus: qHTS assay to identify small molecule agonists of H2AX (AID 1224845; active means well fitted activation curve with a large enough effect in the signal ratio in the repeat runs, not every such curve was filed as active; the % refers to the signal ratio; further: potency means the concentration at half of the fitted maximal effect). The essentials: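 Phospho-H2AX Ser139 measured by HTRF (ex 320 nm; em 665 and 620 nm) after 24 hr antibody incubation. Compounds, 15 concentrations, 0.76% DMSO, were applied to CHO-K1 cells for 3hr at 37C before lysis.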
The nature of assay [19]: qHTS assay to identify small molecule antagonists of the estrogen related receptor signaling pathway with the pleiotropic PPARgamma coactivator (PGC) from Tox21 10K library (AID 1224841; call rule not given here). The essentials:
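Luminescence read-out (One-Glo luciferase reagent, 30 min at room temperature) from PGC/ERR cells exposed to DMSO-dissolved test compounds for 18 h at 37 C; cells, 2,000 per well, had been preincubated 6 h before compound transfer.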

Thyrotropin receptor (Homo sapiens), sequence (P16473 whole entry, looked up): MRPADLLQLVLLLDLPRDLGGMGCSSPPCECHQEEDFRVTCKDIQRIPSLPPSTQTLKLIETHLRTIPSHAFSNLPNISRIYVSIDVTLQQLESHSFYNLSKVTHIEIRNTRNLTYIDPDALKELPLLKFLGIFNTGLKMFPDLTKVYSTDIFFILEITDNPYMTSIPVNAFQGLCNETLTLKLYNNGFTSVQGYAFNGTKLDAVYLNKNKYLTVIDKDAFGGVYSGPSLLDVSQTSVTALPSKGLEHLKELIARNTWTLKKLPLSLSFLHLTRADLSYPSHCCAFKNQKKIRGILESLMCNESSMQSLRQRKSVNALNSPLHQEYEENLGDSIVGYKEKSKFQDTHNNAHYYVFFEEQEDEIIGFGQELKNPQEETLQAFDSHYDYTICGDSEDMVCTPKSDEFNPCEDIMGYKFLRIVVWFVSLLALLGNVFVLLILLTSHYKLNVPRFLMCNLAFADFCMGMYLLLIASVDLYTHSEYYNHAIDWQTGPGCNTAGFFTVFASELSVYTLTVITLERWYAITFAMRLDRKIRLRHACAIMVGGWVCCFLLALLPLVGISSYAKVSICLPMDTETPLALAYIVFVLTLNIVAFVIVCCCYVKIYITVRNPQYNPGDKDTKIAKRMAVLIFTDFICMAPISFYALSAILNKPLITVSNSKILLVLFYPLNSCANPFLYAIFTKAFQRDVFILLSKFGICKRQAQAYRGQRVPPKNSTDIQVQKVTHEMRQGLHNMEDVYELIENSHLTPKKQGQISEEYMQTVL

Turning to `CC(O)(c1ccc(Cl)cc1)c1ccc(Cl)cc1`, the Potency result in [1], in [5] and in assay [6] was “inactive” throughout. Besides, the Potency is 56.6 µM (active) in assay [2]; 61.1 µM (active) in [3]; 24.5 µM (active) in [4]; 49 µM (active) in assay [7]; 38.9 µM (active) in assay [8]; 24.5 µM (active) in assay [9]. Besides, the Potency in assay [10] and in [11] was 49 µM (active) each time.

Turning to `CS(=O)(=O)c1ccc([C@@H](CC2CCCC2)C(=O)Nc2cnccn2)cc1Cl`, the Potency in [2] was 101 µM (active).

As to `CCN(CC)c1ccc2c(c1)Oc1cc(N(CC)CC)ccc1C21OC(=O)c2ccccc21`, the Potency was 8.41 µM (active) in assay [12]; 15.6 µM (active) in assay [2]; 19 µM (active) in assay [5]; 16.9 µM (active) in [7]; 19 µM (active) in assay [10]; 23.9 µM (active) in [11]. In addition, the Potency result in assay [13], in assay [14], in [6] and in [15] was “inactive” throughout.

Take `COc1ccc(OC)c(N=Nc2c(O)ccc3ccccc23)c1`: the Potency entry in [16], in [18], in assay [3], in assay [14], in [5] and in assay [6] was “inactive” throughout. Moreover, the Potency result in [7], in assay [10] and in [11] was “inactive” each time. The figures for the Potency in assay [17] and in [2] were 38.9 µM (active) and 40.1 µM (active), respectively.

As for `Clc1nc(C(Cl)(Cl)Cl)c(Cl)c(Cl)c1Cl`, the Potency entry in assay [1], in [2], in assay [4], in assay [5], in [15] and in assay [11] was “inactive” throughout. Also, the Potency in assay [17] was 4.9 µM (active); in assay [6] it was 54.9 µM (active); in [9], 0.011 µM (active).

Take `CC(Cc1ccc(O)c(O)c1)C(C)Cc1ccc(O)c(O)c1` (configuration not stated): the Potency result in assay [1], in [16], in assay [17], in assay [5] and in assay [10] was “inactive” each time. Also, the Potency in [14] was 43.6 µM (active); in assay [4] it was 34.7 µM (active); in [8], 49 µM (active); in assay [15], 43.6 µM (active); in assay [9], 38.9 µM (active); in [11] it was 49 µM (active).

Take `O[Si](c1ccccc1)(c1ccccc1)c1ccccc1`: the Potency in assay [19] is 68.6 µM (active); in assay [16], 48.6 µM (active); in [2], 101 µM (active); in [4], 38.9 µM (active); in assay [9], 38.9 µM (active). Further, the Potency entry in [1], in [17], in assay [18], in assay [13], in [14] and in [5] was “inactive” in each case. Moreover, the Potency result in assay [6], in [7], in [15], in [10] and in [11] was “inactive” throughout.

With `Cc1cc(F)ccc1-c1cc(N2CC[C@@H](O)[C@H]2CO)ncc1N(C)C(=O)C(C)(C)c1cc(C(F)(F)F)cc(C(F)(F)F)c1`, the Potency entry in assay [16] and in assay [5] was “inactive” in each case. The Potency is 24.2 µM (active) in [17]; 39.5 µM (active) in assay [18]; 70.2 µM (active) in assay [2]; 38.3 µM (active) in assay [14]; 17.1 µM (active) in assay [4]; 43 µM (active) in [6]. The Potency was 43 µM (active) in assay [7], 38.3 µM (active) in assay [15], 17.1 µM (active) in [9] and 43 µM (active) in assay [11].

As for `COc1cc(/C=C/C(=O)CC(=O)/C=C/c2ccc(O)c(OC)c2)ccc1O`, the Potency in assay [19] is 19.4 µM (active); in assay [17], 39.2 µM (active); in assay [3], 13.8 µM (active); in [4] it was 24.7 µM (active); in assay [5] it was 22 µM (active); in [7] it was 24.7 µM (active). In addition, the Potency in [8] was 24.7 µM (active); in [9] it was 22 µM (active); in [10], 43.9 µM (active); in [11], 49.3 µM (active). Moreover, the Potency entry in [1] is “inactive”.
